About 1,400 (1.3%) of roughly 110,000 compounds were called active.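 Rule for the calls: active = Z score or B-score, a plate-position-corrected score, falls beyond the plate's 99.7% confidence bounds, in either direction; inactive = both scores lie inside the 99.7% bounds.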 Shown is part of a subset that was picked to be rich in actives.
Target: Sodium-dependent dopamine transporter (Homo sapiens) (UniProt Q01959)
Assay: modulators of human DAT uptake with cocaine – cell-based, LLC-PK1 hDAT, [14C]-dopamine uptake, MLSMR, cocaine antagonist project, primary screen (AID 449768);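 note: scored against the spread of the other compound wells on the same plate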
Details: LLC-PK1 hDAT cells, [14C]-dopamine uptake with cocaine IC80; at 10 µM; actives deviate in either direction

Sequence of Sodium-dependent dopamine transporter (Homo sapiens) (Q01959 whole entry, looked up): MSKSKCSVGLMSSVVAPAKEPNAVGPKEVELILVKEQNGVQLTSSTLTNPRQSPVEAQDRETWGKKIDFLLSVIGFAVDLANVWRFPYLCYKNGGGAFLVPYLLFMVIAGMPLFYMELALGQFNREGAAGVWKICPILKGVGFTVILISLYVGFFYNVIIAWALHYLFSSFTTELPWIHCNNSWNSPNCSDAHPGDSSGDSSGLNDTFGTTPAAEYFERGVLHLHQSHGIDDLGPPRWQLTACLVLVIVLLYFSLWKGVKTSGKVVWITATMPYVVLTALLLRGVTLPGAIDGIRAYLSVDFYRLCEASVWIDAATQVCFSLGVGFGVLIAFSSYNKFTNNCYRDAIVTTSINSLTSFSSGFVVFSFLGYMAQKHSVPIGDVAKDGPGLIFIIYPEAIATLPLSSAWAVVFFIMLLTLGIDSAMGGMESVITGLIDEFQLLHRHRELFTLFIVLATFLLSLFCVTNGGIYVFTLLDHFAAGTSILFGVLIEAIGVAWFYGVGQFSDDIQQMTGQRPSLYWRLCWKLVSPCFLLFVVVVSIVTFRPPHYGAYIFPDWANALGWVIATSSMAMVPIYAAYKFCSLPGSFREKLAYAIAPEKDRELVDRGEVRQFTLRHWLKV

Row | SMILES | B-score
1 | Cc1nc(-c2ccc(Cl)cc2)sc1C1(C)CC(c2ccccc2F)=NO1 (stereo not given) | -0.519 (inactive)
2 | CCOC(=O)c1ccc(NC(=O)c2c(NCc3ccccc3)[nH]c(=O)[nH]c2=O)cc1 | -0.0313 (inactive)
3 | O=C(NCc1ccccc1)C1=C[C@@H](c2ccccc2)C[C@@H](OCCCCO)O1 | 0.736 (inactive)
4 | CCCC[C@@H]1CN=C(N)N1CCCC | 0.44 (inactive)
5 | FC(F)(F)c1nnc2sc(-c3ccco3)nn12 | -0.943 (inactive)
6 | O=C(NC(Nc1nc2ccc([N+](=O)[O-])cc2s1)(C(F)(F)F)C(F)(F)F)c1ccccc1 | -6.22 (active)
7 | OCC[C@H]1C[C@H](O)[C@@H](O)[C@]2(CCCCO2)O1 | -1.31 (inactive)
8 | CC(=O)Oc1ccccc1C(=O)Nc1ncc([N+](=O)[O-])s1 | -5.94 (active)
9 | O=S(=O)(c1cccc(S(=O)(=O)N2CCC(n3nnc4ccccc43)CC2)c1)N1CCCCC1 | 0.575 (inactive)
10 | Cc1ccc(CNC(=O)c2ccc3c(c2)S(=O)(=O)c2ccccc2C3=O)cc1 | 0.00832 (inactive)
11 | CCOC(=O)c1c(C2CC2)csc1NC(=O)CSCc1c(C)noc1C | 0.395 (inactive)
12 | O=C(CCN1C(=O)c2ccccc2C1=O)NCCN1CCOCC1 | -0.649 (inactive)
13 | C#CCOCCOCCOCCNc1nc(N2CCN(C(=O)[C@H](CCC(=O)O)n3cc(C(N)CO)nn3)CC2)nc(N2CCN(C(=O)[C@H](Cc3ccc(O)cc3)n3cc(C(N)[C@H](C)CC)nn3)CC2)n1 (stereo not given in full) | -0.199 (inactive)
14 | COC(=O)Nc1c(C)n(C)n(-c2ccccc2)c1=O | 0.348 (inactive)
15 | O=C(Nc1ccccc1F)c1cc(S(=O)(=O)N2CCCCC2)cs1 | 0.695 (inactive)
16 | Cc1ccc(S(=O)(=O)N2CCC(C(=O)NCC3CCCO3)CC2)cc1 (stereo not given) | -0.801 (inactive)
17 | C#CCOCCOCCOCCNc1nc(N2CCN(C(=O)[C@H](Cc3ccc(O)cc3)n3cc(C(N)CC(C)C)nn3)CC2)nc(N2CCN(C(=O)[C@H](CCC(=O)O)n3cc(C(N)[C@H](C)CC)nn3)CC2)n1 (stereo not given in full) | -0.0315 (inactive)
18 | O=C(Cn1nnc(-c2ccccc2)n1)NCc1ccc2c(c1)OCO2 | 0.156 (inactive)
19 | COc1ccccc1NC(=O)CSc1nnc(C)n1CC1CCCO1 (stereo not given) | -0.675 (inactive)
20 | COc1ccc2nc(NC(=O)c3ccc(Br)s3)sc2c1 | -2.65 (active)
21 | COc1ccc(C#Cc2c(-c3ccc(OC)cc3)oc3ccc(-c4ccc5c(c4)OCO5)cc23)cc1 | 0.0246 (inactive)
22 | CC(=O)Nc1ccc(NC(=O)CSCc2cnn(-c3ccccc3)c2-n2cccc2)cc1 | 0.28 (inactive)
23 | COc1cccc(N2C(=O)C3CCCN3C2c2ccc(F)cc2)c1 (stereo not given) | -0.103 (inactive)
24 | C=C1CCN([C@H](C(=O)NCc2cc(OC)c(OC)c(OC)c2)C(C)C)S(=O)(=O)c2ccccc21 | 1.09 (inactive)
25 | COc1ccccc1NC(=O)CSc1nnc(-c2ccoc2C)n1CCc1ccccc1 | 2.44 (active)
26 | CCCCN1C(N)=NC[C@@H]1CC1CCCCC1 | -1.39 (inactive)
27 | CC1(OC(=O)CCc2ccccc2)C(=O)C=C2C=C(c3ccc(C#N)cc3)N(CCc3ccccn3)C=C2C1=O (stereo not given) | -1.62 (inactive)
28 | Nc1nonc1-c1nc2ccccc2n1Cc1ccc(F)cc1 | -0.103 (inactive)

Row | SMILES | B-score
29 | C#CCOCCOCCOCCNc1nc(N2CCN(C(=O)[C@H](CCC(=O)O)n3cc(C(N)CO)nn3)CC2)nc(N2CCN(C(=O)[C@H](CCCCN)n3cc(C(N)[C@H](C)CC)nn3)CC2)n1 (stereo not given in full) | -0.0414 (inactive)
30 | CNC(=O)c1[nH]cnc1C(=O)N[C@@H](CC(C)C)C(=O)OCc1ccccc1 | -0.0072 (inactive)
31 | COC(=O)c1ccc(C(NC(=O)OCc2ccccc2)/C(F)=C/[C@@H](C)C(=O)O)cc1 (stereo not given in full) | -0.297 (inactive)
32 | c1ccc(-c2[nH]ncc2-c2nc3ccccc3[nH]2)cc1 | 0.018 (inactive)
33 | C[C@H]1CC[C@]2(O[C@@H](CCO)C[C@@H](O)[C@@H]2O)O1 | 0.279 (inactive)
34 | COC(=O)CCCC1=CC2=CC(=O)C(C)(OC(=O)c3cccs3)C(=O)C2=CN1c1cccc(C#N)c1 (stereo not given) | -2.03 (inactive)
35 | CC(NC(=O)Nc1ccccc1)C(c1cccs1)N1CCN(c2ccccc2)CC1 (stereo not given) | -0.314 (inactive)
36 | Cc1cc(N2CCN(S(=O)(=O)c3ccc(C)c(C)c3)CC2)c2ccccc2n1 | 3.23 (active)
37 | COC(=O)c1ccccc1NC(=O)c1ccccc1NS(C)(=O)=O | 0.686 (inactive)
38 | O=C(NCc1ccccc1)c1onc(CSc2ccncc2)c1C(=O)NCc1ccccc1 | -1.52 (inactive)
39 | O=C(Cc1cccc2ccccc12)Nc1ccc2oc(-c3ccccc3)nc2c1 | -7.38 (active)
40 | Cc1nnc(NC(=O)CCCOc2ccccc2)s1 | -9.48 (active)
41 | O=C1NC[C@@H](Cc2ccc(O)cc2)N(CCc2cccc(F)c2)C1=O | 0.0299 (inactive)
42 | C#CCOCCOCCOCCNc1nc(N2CCN(C(=O)[C@H](C(C)C)n3cc(CCO)nn3)CC2)nc(N2CCN(C(=O)[C@H](C(C)C)n3cc(CCO)nn3)CC2)n1 | -0.703 (inactive)
43 | COc1ccc(-c2nc3c(s2)CCc2onc(-c4ccc(Br)cc4)c2-3)cc1 | -0.269 (inactive)
44 | COC(=O)C1=C(C)Nc2ncnn2C1c1cccnc1 (stereo not given) | 0.0386 (inactive)
45 | COc1ccc(NC(=O)c2ccc(OC)cc2)cc1 | -1.02 (inactive)
46 | O=C1c2ccccc2S(=O)(=O)c2cc(N3CCN(c4ccccn4)CC3)ccc21 | 0.34 (inactive)
47 | CCCCOC(=O)Nc1nccs1 | 16.3 (active)
48 | COc1ccccc1C1C2=C(COC2=O)Nc2cc3c(cc21)OCO3 (stereo not given) | -2.97 (active)
49 | Cc1ccc(-c2noc(-c3ccccc3C(=O)NCC3CCCO3)n2)cc1 (stereo not given) | -0.191 (inactive)
50 | CCC(C)[C@@H](C(=O)N1CCNCC1)n1cc(CCCCN)nn1 (stereo not given in full) | -0.575 (inactive)
51 | O=C(Nc1ccccc1[N+](=O)[O-])C1C(c2ccccc2)=C1c1ccccc1 | -0.499 (inactive)
52 | O=C(O)CCSc1nnc(-c2ccccc2)n1-c1ccccc1 | -0.0697 (inactive)
53 | Cc1cc(C)n(-c2nnc(C)n2NC(=O)c2cccc(Cl)c2)n1 | -8.7 (active)
54 | CNC(=O)c1[nH]cnc1C(=O)N[C@@H](CC(C)C)C(=O)OC(C)(C)C | 0.0376 (inactive)
55 | CC(=O)Nc1sc2c(c1C(c1cccc(F)c1)N1CCN(CCO)CC1)CCCC2 (stereo not given) | 0.298 (inactive)

Source: PubChem BioAssay AID449768 (Vanderbilt High Throughput Screening Facility, 2010)
